# Laboratory results from the supplement of paper PMC11732987, “Enantioselective OTUD7B fragment discovery through chemoproteomics screening and high-throughput optimisation” (Communications Chemistry, 2025).
# A number with no mark means an inactive call.
# Columns and labels:
# Assay in all cases: log2 ratio of Biotin-Ahx-Ub-VS probe labelling (fragment/DMSO); higher = less target engagement (more negative = stronger competition), active = hit call of the paper (q ≤ 0.05, log2 ratio ≤ -1)
# Settings in all cases: compound concentration: 200 uM; treatment time: 3 h
# USP9X = USP9X (UniProt Q93008)
# Outline: (§1)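 HEK293T lysate (495 µg per sample, in Tris/CHAPS/IGEPAL buffer with protease inhibitors) was exposed in triplicate for 3 h to fragment at 200 µM or to vehicle, then to Biotin-Ahx-Ub-VS at 0.5 µM final for 1 h. Labelled DUBs were enriched on NeutrAvidin, digested with LysC and trypsin, and analysed by diaPASEF LC-MS/MS. Spectronaut label-free quantities were normalised to the global median, and values are average log2 ratios of fragment over vehicle from an unpaired t-test. Only proteins with ≥2 unique peptides were used.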
# UniProt O00487 = biological target: UniProt O00487
# Chain of UniProt O00487 (O00487 whole entry): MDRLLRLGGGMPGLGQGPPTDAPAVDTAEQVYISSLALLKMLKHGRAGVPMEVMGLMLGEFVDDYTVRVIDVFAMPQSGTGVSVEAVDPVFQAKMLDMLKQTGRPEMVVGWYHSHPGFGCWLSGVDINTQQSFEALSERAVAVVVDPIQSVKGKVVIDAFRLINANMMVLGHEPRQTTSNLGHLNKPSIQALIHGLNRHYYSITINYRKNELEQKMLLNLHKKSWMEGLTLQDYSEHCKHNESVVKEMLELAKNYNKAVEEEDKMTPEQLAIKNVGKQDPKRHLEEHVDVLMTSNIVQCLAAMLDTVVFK
# Outline: as §1
# UniProt O00507 = biological target: UniProt O00507
# Chain of UniProt O00507 (O00507 whole entry): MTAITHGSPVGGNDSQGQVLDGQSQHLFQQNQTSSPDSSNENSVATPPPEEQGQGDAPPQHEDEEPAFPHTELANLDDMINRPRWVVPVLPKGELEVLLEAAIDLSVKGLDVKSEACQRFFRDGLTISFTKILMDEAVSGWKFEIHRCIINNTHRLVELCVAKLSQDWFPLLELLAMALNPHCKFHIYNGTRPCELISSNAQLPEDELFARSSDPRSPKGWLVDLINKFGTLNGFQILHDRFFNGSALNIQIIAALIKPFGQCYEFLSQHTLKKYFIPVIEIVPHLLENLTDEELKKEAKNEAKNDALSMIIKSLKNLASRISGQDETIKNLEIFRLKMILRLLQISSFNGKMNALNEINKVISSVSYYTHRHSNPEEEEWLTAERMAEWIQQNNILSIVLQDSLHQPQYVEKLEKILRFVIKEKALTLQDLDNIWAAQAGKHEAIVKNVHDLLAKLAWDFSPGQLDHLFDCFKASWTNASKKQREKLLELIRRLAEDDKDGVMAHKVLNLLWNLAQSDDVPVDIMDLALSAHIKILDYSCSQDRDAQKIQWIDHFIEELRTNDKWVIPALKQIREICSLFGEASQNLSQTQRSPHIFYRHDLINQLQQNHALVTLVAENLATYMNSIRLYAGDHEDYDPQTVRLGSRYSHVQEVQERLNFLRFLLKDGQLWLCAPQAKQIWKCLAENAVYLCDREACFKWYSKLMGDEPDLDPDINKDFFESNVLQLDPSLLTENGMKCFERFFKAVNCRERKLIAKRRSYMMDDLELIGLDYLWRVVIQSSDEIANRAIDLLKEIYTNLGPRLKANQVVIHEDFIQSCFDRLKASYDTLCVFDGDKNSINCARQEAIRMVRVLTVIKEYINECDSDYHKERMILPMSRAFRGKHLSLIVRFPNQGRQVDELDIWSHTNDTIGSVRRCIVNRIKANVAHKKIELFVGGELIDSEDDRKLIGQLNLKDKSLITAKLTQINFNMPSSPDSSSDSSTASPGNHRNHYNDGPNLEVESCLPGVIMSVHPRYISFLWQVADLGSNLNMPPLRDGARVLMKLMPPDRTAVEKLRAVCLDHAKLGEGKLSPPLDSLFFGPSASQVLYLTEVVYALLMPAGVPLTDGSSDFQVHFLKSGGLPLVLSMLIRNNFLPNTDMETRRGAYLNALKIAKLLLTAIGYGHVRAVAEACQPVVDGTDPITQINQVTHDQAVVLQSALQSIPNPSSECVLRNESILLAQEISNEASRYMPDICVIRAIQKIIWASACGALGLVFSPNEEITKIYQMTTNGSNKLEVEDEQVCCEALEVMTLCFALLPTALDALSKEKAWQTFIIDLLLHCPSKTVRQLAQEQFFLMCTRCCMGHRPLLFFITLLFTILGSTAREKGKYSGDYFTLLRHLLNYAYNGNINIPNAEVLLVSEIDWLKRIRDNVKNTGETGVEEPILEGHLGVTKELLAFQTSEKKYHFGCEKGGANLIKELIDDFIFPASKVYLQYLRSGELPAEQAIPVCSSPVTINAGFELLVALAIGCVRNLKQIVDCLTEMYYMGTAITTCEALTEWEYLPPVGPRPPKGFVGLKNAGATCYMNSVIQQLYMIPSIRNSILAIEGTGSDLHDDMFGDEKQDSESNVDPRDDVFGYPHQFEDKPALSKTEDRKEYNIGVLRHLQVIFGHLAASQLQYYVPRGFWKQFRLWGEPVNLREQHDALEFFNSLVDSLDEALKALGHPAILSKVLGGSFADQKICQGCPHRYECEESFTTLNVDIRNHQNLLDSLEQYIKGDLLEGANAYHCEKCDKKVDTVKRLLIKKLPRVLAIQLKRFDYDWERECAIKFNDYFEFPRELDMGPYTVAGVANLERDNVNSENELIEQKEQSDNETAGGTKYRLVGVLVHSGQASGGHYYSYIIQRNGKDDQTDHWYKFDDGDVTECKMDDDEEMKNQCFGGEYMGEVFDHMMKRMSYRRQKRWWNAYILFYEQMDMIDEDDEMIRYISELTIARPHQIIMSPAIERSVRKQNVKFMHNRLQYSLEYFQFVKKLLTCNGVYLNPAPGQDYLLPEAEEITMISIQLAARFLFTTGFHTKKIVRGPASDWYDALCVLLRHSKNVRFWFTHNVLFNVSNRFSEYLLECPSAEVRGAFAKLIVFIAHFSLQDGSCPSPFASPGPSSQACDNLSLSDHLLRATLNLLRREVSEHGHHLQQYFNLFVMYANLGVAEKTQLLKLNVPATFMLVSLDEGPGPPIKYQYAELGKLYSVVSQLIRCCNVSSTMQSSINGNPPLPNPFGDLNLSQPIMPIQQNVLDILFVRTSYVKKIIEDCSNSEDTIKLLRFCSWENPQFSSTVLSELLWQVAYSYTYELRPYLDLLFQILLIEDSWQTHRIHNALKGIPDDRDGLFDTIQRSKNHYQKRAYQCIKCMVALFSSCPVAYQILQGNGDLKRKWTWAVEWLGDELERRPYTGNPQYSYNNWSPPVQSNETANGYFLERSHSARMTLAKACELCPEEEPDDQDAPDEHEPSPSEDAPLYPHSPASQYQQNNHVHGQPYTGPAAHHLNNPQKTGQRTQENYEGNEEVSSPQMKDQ
# Outline: as §1
# UniProt P51784 = biological target: UniProt P51784
# Chain of UniProt P51784 (P51784 whole entry): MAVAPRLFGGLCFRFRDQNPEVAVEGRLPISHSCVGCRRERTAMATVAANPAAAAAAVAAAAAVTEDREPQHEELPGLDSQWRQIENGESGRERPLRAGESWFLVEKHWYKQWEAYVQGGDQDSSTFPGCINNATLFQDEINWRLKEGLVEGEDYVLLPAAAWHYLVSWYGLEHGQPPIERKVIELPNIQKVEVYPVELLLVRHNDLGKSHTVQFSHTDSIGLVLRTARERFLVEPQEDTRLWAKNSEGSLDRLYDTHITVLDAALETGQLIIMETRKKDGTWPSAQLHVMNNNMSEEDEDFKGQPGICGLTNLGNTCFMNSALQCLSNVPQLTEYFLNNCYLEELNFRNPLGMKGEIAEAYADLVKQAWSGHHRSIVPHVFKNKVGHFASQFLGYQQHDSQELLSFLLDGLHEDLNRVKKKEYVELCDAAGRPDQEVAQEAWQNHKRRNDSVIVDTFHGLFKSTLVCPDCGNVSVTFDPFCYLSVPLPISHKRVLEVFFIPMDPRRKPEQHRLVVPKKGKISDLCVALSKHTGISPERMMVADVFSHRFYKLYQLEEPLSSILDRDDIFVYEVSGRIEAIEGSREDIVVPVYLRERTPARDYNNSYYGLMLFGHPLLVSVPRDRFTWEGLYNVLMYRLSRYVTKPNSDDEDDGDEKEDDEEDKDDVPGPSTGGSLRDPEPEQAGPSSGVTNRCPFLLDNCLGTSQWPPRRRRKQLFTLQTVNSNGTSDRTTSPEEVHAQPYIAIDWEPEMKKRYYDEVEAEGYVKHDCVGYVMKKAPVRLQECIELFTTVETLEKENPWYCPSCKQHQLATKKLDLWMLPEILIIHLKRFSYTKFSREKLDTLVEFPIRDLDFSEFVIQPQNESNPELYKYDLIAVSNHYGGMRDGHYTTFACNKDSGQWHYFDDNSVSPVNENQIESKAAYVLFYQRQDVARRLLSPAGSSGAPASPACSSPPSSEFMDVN
# Outline: as §1
# UniProt Q5T2D3 = biological target: T1, UniProt Q5T2D3
# T1 sequence (whole entry): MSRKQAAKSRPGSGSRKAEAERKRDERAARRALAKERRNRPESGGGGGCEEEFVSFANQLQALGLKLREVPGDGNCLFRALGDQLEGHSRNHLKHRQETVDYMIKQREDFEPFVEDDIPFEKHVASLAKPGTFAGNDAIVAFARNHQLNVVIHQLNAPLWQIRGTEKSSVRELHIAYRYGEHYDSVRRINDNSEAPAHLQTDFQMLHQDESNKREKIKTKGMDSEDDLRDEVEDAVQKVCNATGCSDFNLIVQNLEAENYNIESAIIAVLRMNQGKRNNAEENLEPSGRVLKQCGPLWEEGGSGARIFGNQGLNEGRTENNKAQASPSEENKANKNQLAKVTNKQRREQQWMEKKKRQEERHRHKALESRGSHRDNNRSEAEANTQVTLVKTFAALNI
# Outline: as §1
# UniProt Q8TE49 = biological target: T2, UniProt Q8TE49
# T2 sequence (whole entry): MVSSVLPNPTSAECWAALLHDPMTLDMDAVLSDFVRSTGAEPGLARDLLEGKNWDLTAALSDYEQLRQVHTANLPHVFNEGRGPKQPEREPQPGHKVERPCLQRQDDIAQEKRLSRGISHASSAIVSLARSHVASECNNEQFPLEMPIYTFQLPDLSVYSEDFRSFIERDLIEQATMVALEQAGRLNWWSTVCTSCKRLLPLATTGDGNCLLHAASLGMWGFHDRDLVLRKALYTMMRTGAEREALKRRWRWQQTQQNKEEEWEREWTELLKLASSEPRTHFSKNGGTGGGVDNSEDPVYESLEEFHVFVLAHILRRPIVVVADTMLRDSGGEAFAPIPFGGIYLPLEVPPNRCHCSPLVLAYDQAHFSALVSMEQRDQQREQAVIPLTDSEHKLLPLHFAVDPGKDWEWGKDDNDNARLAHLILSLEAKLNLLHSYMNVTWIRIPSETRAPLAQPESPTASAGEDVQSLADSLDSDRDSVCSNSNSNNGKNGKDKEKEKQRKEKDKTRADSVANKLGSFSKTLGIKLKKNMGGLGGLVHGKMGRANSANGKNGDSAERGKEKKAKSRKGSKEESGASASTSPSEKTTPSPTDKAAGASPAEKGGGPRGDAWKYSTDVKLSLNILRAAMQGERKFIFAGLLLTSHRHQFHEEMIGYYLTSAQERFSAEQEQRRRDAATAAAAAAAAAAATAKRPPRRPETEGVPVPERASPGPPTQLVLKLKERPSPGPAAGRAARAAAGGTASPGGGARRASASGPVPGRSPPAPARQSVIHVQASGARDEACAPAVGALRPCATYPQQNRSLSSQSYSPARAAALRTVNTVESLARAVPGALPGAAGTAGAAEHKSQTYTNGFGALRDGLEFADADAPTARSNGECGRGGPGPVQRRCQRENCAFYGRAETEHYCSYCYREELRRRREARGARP
# Outline: as §1
# UniProt Q9P2H5 = biological target: T3, UniProt Q9P2H5
# T3 sequence (whole entry): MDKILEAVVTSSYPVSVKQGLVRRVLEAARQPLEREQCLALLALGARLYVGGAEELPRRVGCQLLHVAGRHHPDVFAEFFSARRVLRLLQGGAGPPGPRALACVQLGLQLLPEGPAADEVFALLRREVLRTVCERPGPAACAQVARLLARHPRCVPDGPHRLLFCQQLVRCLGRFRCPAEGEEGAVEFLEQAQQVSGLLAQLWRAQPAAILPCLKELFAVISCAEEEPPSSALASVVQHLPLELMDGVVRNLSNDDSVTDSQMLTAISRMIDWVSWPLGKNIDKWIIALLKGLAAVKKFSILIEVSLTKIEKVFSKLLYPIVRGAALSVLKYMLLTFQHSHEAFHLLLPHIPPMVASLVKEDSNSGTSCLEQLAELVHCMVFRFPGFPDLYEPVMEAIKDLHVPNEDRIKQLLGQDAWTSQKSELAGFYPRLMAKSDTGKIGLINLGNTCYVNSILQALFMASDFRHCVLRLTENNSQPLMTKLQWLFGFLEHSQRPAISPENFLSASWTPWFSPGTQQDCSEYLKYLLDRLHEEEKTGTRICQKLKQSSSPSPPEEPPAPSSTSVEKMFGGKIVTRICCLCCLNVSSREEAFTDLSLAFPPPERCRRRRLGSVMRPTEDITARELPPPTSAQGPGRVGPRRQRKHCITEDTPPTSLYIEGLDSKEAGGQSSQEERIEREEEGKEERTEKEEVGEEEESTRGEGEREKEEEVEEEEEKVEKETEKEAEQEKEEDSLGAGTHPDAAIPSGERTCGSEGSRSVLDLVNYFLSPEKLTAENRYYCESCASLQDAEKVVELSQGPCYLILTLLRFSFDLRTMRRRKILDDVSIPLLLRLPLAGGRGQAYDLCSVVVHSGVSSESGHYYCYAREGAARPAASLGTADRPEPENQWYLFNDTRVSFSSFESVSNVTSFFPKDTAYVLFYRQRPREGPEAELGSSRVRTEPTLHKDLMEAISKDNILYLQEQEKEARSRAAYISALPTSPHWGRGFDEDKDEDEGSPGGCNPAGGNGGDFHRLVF
# Outline: as §1
# UniProt Q9UGI0 = biological target: T4, UniProt Q9UGI0
# T4 sequence (whole entry): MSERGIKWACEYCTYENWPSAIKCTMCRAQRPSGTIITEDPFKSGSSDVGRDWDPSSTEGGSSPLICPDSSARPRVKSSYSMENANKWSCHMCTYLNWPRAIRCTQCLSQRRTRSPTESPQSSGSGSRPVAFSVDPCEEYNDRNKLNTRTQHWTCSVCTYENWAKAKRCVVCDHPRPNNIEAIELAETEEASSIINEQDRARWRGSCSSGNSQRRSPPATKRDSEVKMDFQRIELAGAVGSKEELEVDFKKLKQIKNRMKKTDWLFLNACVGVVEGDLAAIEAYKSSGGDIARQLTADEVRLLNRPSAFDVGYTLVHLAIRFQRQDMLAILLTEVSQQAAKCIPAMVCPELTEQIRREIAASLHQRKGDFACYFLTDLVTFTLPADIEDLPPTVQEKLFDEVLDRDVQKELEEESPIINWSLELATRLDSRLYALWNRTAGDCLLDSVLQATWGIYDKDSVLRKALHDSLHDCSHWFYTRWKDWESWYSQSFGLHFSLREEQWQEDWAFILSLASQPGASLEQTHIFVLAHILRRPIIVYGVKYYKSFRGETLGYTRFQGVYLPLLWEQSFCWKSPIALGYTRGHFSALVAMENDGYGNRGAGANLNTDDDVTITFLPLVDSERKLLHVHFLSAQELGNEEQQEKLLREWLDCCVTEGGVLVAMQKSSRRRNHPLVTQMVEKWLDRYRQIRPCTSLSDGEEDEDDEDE
# Outline: as §1
# YOD1 = biological target: T5, YOD1 (UniProt Q5VVQ6)
# T5 sequence (whole entry): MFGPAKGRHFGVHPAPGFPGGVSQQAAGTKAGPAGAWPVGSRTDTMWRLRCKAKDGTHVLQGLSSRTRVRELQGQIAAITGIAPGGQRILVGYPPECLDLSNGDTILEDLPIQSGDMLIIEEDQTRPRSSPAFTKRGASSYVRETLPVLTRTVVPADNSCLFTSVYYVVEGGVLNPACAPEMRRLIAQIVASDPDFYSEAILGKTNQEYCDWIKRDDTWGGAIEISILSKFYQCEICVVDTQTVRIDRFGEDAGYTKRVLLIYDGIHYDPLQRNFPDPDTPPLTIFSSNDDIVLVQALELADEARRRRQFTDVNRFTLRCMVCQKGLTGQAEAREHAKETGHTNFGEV
# Outline: as §1
compound,measurement,setting,value
COc1ccc(-c2csc(NC(=O)CCl)n2)cc1,log2 ratio of Biotin-Ahx-Ub-VS probe labelling,USP9X,-0.66
same,log2 ratio of Biotin-Ahx-Ub-VS probe labelling,UniProt O00487,-0.101
same,log2 ratio of Biotin-Ahx-Ub-VS probe labelling,UniProt O00507,-0.576
same,log2 ratio of Biotin-Ahx-Ub-VS probe labelling,UniProt P51784,-0.0937
same,log2 ratio of Biotin-Ahx-Ub-VS probe labelling,UniProt Q5T2D3,-0.257
same,log2 ratio of Biotin-Ahx-Ub-VS probe labelling,UniProt Q8TE49,-0.479
same,log2 ratio of Biotin-Ahx-Ub-VS probe labelling,UniProt Q9P2H5,-0.528
same,log2 ratio of Biotin-Ahx-Ub-VS probe labelling,UniProt Q9UGI0,-2.09 (active)
same,log2 ratio of Biotin-Ahx-Ub-VS probe labelling,YOD1,-0.00199
